Only some compounds are listed: those with a hit (about 3.7% of all), similar ones and a draw of the others.
tim10-1 inh = growth inhibitors of tim10-1 mutant yeast. S. cerevisiae tim10-1 ts strain growth, BacTiter-Glo, 24 h. inhibition, % at 20 µM. 2.2% of 330,000 active;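 active = inhibition of at least 40%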;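 also: mutant grown at 25 °C; 0% = DMSO wells with yeast and 100% = wells holding no yeast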
tim23-1 inh = growth inhibitors of tim23-1 mutant yeast; S. cerevisiae tim23-1 growth, BacTiter-Glo luminescence, 24 h; inhibition, % at 20 µM; 1.3% of 330,000 active; AID 463212;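 active = growth inhibition of the mutant yeast at or above 50%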;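 also: temperature-sensitive mutant grown at 25 °C; plate controls were DMSO-treated mutant yeast for no effect and medium wells lacking yeast for full effect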
PfHsp90 set2 = reduces growth (ATP signal) of yeast expressing P. falciparum Hsp90; S. cerevisiae expressing PfHsp90, BacTiter-Glo ATP, 48 h; yeast lacking PDR1 and PDR3 efflux regulators; inhibition, % at 9.4 µM; 0.32% of 310,000 active; AID 504621;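 active = every replicate shows inhibition above about 80%, whatever the replicate mean, limit read from the data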;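 also: 0% = DMSO neutral controls and 100% = 20 µM radicicol positive controls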
TIM10 inh = inhibits growth of TIM10 yeast strain; 1.4% of 330,000 active; inhibition, % at 10 µM; S. cerevisiae TIM10 strain growth, BacTiter-Glo luminescence, 24 h; AID 463195;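 active = inhibition of 40% or more at the single tested concentration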;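 also: wild-type TIM10 isogenic control strain grown at permissive 25 °C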
Rce1 inhib = yeast Ras-converting enzyme inhibition | yeast membranes, quenched prenylated peptide cleavage fluorescence | calls only | 0.27% of 290,000 active | AID 2563;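 active = fall in fluorescence gain of 50% or more versus controls, with final raw signal at or below 3038400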;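 also: plate controls were neutral control wells for no effect and wells lacking membranes for full effect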
Target sequence (Q03530 whole entry, looked up): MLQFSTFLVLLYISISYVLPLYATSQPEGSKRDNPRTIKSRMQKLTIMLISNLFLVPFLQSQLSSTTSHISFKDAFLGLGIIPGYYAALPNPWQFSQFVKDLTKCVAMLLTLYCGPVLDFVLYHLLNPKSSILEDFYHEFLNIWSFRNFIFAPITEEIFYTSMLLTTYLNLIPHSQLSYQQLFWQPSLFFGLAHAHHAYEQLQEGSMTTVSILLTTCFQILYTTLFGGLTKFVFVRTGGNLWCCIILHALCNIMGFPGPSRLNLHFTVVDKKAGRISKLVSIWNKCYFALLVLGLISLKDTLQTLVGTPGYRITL
tim23-1 confirm = confirmation of tim23-1 mutant yeast growth inhibitors; 83% of 4,400 active; AID 463218; shares compounds with tim23-1 inh; inhibition, % at 20 µM; S. cerevisiae tim23-1 growth, BacTiter-Glo luminescence, 24 h;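 active = inhibition above about 39% in either of two replicate wells at 20 µM, limit read from the data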;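 also: temperature-sensitive tim23-1 mutant grown at 25 °C; 0% = DMSO wells with yeast and 100% = medium wells without yeast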
* marks the source's active call; other numbers are inactive results; i = inactive; u = inconclusive; x = no result shown.

SMILES	tim10-1 inh	tim23-1 inh	PfHsp90 set2	TIM10 inh	Rce1 inhib	tim23-1 confirm
Cc1cc(C(=O)Nc2ccccc2C)n(-c2ccccc2)n1	7	4	13	-5	i	x
Cc1cccc(OCC(=O)N(Cc2ccco2)c2c(N)n(Cc3ccccc3)c(=O)[nH]c2=O)c1	-2	51*	28	8	x	23
O=C(NOCc1ccccc1)c1coc(-c2ccccc2)n1	-29	60*	-7	-10	x	36
O=C(Oc1ccc2ccc(O)cc2c1)c1ccccc1Cl	19	63*	12	37	i	52*
CCOC(=O)C1CCN(C(=O)Cc2c(C(=O)O)n(C)c3ccccc23)CC1	12	77*	-10	-3	i	1
CN(C(=S)NC(=O)c1ccccc1Br)C1CCCCC1	40	50*	x	28	i	35
COc1ccccc1CNC(=O)c1cn(C)c2ccc(S(=O)(=O)N3CCCC3)cc2c1=O	5	10	-20	9	i	x
O=C(N/N=C/c1ccc(Br)s1)c1c[nH]c2ccccc12	-14	55*	32	2	i	46*
COc1ccc(Cn2c(-c3ccc(OC)cc3)nc3ccccc32)cc1	36	41	23	17	i	x
COC(=O)/C=C/c1cccc([C@H]2[C@@H]3C=CC[C@@H](C)[C@@H]3C(=O)N2Cc2ccccc2)c1	24	51*	-54	11	x	34
CCN(CC)c1ccc(/C=C2/C(=O)ON=C2C)cc1	32	56*	-1	17	x	60*
CC1(OC(=O)C2CCCC2)C(=O)C=C2C=C(C3CC3)OC=C2C1=O (stereo not given)	3	20	x	7	i	x
Cn1nnnc1Sc1ncnc2scc(-c3cccc(C(F)(F)F)c3)c12	18	53*	7	12	x	46*
COc1ccc(/C=C2\C(=O)ON=C2c2ccccc2)cc1	31	42	14	6	i	x
O=C(c1cc2cc(F)ccc2[nH]1)N1CCN(c2cccc(Cl)c2)CC1	10	12	-36	15	i	x
CCn1cnc2cc(NCc3ccc(Br)cc3)ccc21	19	53*	x	20	i	66*
Cc1cccc(C(=O)Nc2scc(-c3ccc(Br)cc3)c2C(=O)O)c1	12	43	-16	4	i	x
Cn1nnnc1Sc1ncnc2scc(-c3ccc(C(F)(F)F)cc3)c12	21	56*	-3	1	x	38
COc1ccccc1N1CCN(C(=O)COc2ccc(Cl)cc2)CC1	22	10	3	24	i	x
O=Cc1cccc(OCc2cccc3ccccc23)c1	7	57*	20	16	i	37
O=C(COC(=O)COc1ccc(Cl)cc1)NCCNC(=O)COC(=O)COc1ccc(Cl)cc1	-14	93*	-9	-1	i	3
Cc1occc1C(=O)N/N=C/C(Br)=C/c1ccccc1	24	55*	17	17	i	75*
COc1ccccc1CNC(=O)Nc1cccs1	22	18	-16	28	i	x
COc1cc(CCc2ccccc2)c(C(=O)O)c(O)c1C/C=C(/C)CCC=C(C)C	28	75*	-8	15	x	20
CSc1nc2ccc(NS(=O)(=O)c3ccc4c(c3)OCCO4)cc2s1	22	29	-11	8	i	x
SMILES	tim10-1 inh	tim23-1 inh	PfHsp90 set2	TIM10 inh	Rce1 inhib	tim23-1 confirm
COc1ccc(N2CCC(CNC(=O)Nc3ccc(Cl)cc3)C2)cc1 (stereo not given)	6	-3	-28	6	i	x
O=C(N/C(=C\c1ccco1)C(=O)N1CCCC1)c1cccs1	9	52*	x	11	i	3
CC12CCC(C(=O)NNc3ccccc3)(OC1=O)C2(C)C (stereo not given)	-41	-8	8	-36	i	x
O=C(Nc1ccc2oc(-c3ccccc3)nc2c1)c1ccncc1	-10	65*	16	18	i	67*
CCC(CC)C(=O)OCC(=O)NC12CC3CC(CC(C3)C1)C2	30	29	x	26	i	x
Cc1oc(-c2ccc(Cl)cc2)nc1CS(=O)CC(=O)NCc1ccccn1 (stereo not given)	5	0	-2	9	i	x
COc1ccc2c(=O)c3c(=O)n(Cc4ccco4)c(-c4ccccc4)nc3oc2c1	33	59*	x	32	i	39*
Cn1c(SCc2ccc(Br)cc2)nnc1-c1ccccn1	25	52*	4	13	i	11
Fc1ccccc1NC(=S)NCCc1ccc(Cl)cc1	30	55*	-21	30	i	55*
CC1(C(=O)OCC(=O)Nc2ccc(C(N)=O)cc2)CC1(Cl)Cl (stereo not given)	-6	-3	x	-15	i	x
Cc1oc2cc(O)cc(O)c2c(=O)c1-c1ccc2c(c1)OCCCO2	29	65*	-12	13	i	53*
COc1ccc(NC(=O)CS(=O)(=O)c2cccc(Cl)c2)cc1	8	7	-34	-22	i	x
COc1ccc(C(=O)NC23CC4CC(CC(C4)C2)C3)cc1OC	15	30	-4	11	i	x
O=c1oc(-c2ccc([N+](=O)[O-])cc2)nc2ccc(O)cc12	21	52*	-18	14	i	65*
O=c1c2ccccc2c(C=Nc2ccccc2O)c(O)n1-c1nccs1	6	-2	2	-7	i	x
Cc1cccc(C(=O)Nc2ccc(C(=O)Nc3ccc(O)cc3)cc2)c1	-15	-11	-20	0	i	x
O=C(CN1C(=O)C(=O)N(CCC2=CCCCC2)C1=O)c1c[nH]c2ccccc12	13	60*	-1	40	x	39*
Cc1ccc(NC(=S)Nc2ccc3cn[nH]c3c2)cc1C	26	7	5	18	i	x
Cc1cc(NCc2ccccc2)n2ncc(-c3ccccc3)c2n1	22	38	33	-8	u	x
CCCCCOc1ccc(C(=O)NCC2(c3ccccc3)CCOCC2)cc1	37	51*	-16	27	i	46*
COc1ccc(-c2oc3ccccc3c(=O)c2OCC(=O)O)cc1	-1	13	-12	-6	i	x
COc1cccc(Nc2nc3ccc(OC)cc3s2)c1	18	61*	-47	37	i	57*
O=C(/C=C/c1ccc2c(c1)OCO2)c1ccccn1	32	56*	13	22	i	44*
CCN(CC)c1ccc2c(C)cc(=O)oc2c1	4	31	12	-11	x	x
Oc1c(Cl)cc(Cl)cc1CNc1nccs1	-19	51*	-6	9	i	52*

Source: PubChem
